High-throughput results from PubChem.
aSyn yeast inh: rescues yeast growth from alpha-synuclein toxicity | 370,000 tested, 0.14% active | Potency, µM (highest dose often 46.1 µM), for inactives: at the highest dose growth rescue (activation), usual class: activators | Yeast expressing alpha-synuclein, growth rescue, BacTiter-Glo, 24 h; further: % of control where 0% means no effect; nearly all actives have a fitted effect of over 65% in size
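Rescue of yeast growth: cells expressing toxic alpha-synuclein, induced in galactose at OD600 0.02, incubated with compound 24 h at 30 C. ATP luminescence quantified growth; inhibitors of toxicity appear as activators.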
Mito fusion yeast: inhibitors of mitochondrial division or activators of mitochondrial fusion | S. cerevisiae fusion-defective mutant growth rescue, CellTiterGlo 48 h | 320,000 tested, 0.23% active | Potency, µM (top dose mostly 46.1 µM), without a hit: at the highest dose growth rescue (activation), usual class: activators; further: % of control where 0% means no effect; nearly all actives have a fitted effect of over 45% in size
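Compounds are tested for their ability to restore growth of mitochondrial fusion-defective yeast strains at non-permissive 37C in YPEG medium over 48 hours. Viability is quantified by luciferase luminescence.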
TDP-43 yeast inh: inhibitors of TDP-43 toxicity in yeast. Potency, µM (titrated, usually from 46.1 µM), without a hit: at the highest dose growth rescue (activation), usual class: activators. 410,000 tested, 1.8% active. TDP-43 expressing yeast growth rescue, BacTiter-Glo, 24 h. AID 652104; further: % of control where 0% means no effect; nearly all actives have a fitted effect of over 50% in size
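Growth rescue of TDP-43-toxic yeast measured as ATP luminescence (BacTiter-Glo). Cells grown to mid-log in raffinose, induced in galactose at OD600=0.02, exposed to compound 24 hr at 30 deg C.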
Abeta rescue: compounds reversing amyloid beta toxicity in yeast | 410,000 tested, 0.063% active | yeast expressing A-beta42, growth rescue, OD600, 48 h; response scale: 0% DMSO, 100% iron-clioquinol control | Potency, µM (top dose mostly 46.1 µM), hits mostly activators; further: nearly all actives have a fitted effect of over 55% in size
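Growth rescue measured by 600 nm absorbance after 48 h yeast culture at 30 C with compound. Values normalized between DMSO and an equimolar ferric chloride plus clioquinol control.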
FUS suppressor: rescues growth of FUS-expressing yeast. S. cerevisiae FUS-expressing, growth rescue, OD600, 24 h. 390,000 tested, 0.24% active. Potency, µM (doses to about 76.6 µM), actives largely listed as activators;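 further: plate controls were DMSO vehicle for no effect and reference control for full effect; nearly all actives have a fitted effect of over 55% in size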
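Read-out: OD at 600 nm after 24hr at 30C, reporting rescue of FUS-induced yeast toxicity. Cells at OD 0.005 in galactose (2%) minimal medium; compounds tested in a dilution series; CP55940 titration from 92uM final as control.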
Numbers without * were called inactive; i = inactive; ? = inconclusive; · = not tested or not shown; ! = a repeat was not active; [ ] = another dose, or the depositor's remark. An excerpt weighted towards active compounds, which were near 2.2% of everything screened. The call rests on the fitted dose curve; in most records, active means well fitted curve in the direction sought with a large enough effect; inconclusive means small, poorly fitted or top-dose-only effect, or another doubt; inactive means no such curve, though single readings can be large; an effect the other way counts as inactive or inconclusive. Potency means the concentration at half of the fitted maximal effect.

SMILES | aSyn yeast inh | Mito fusion yeast | TDP-43 yeast inh | Abeta rescue | FUS suppressor
O=C(Nc1ccc2c(c1)OCO2)C1Cc2c(-c3ccc4c(c3)OCO4)ccnc2O1 (stereo not drawn) | 6.2% | · | 28.2µM* | i | i
O=C(O)CCSc1ccc2ccccc2n1 | 1.5% | 4.7% | 17.8µM* | i | i
O=[N+]([O-])c1nn(-c2ccccc2)n(O)c1=NCCc1ccccc1 | 1.5% | 17.8µM* | 7.08µM* | i | ·
O=C(NC(=S)Nc1ccc(Br)cc1)C1CCC1 | -9.5% | -3.7% | ? | 5.62µM* | i
Cc1ccc(CSc2nnc(-c3cccnc3)o2)cc1 | 3.4% | 15.5% | 12.6µM* | i | i
Cc1ccc(C(=O)O/N=C2\CCCc3ccccc32)cc1 | · | -1.3% | 23.8% | i | i
Cc1ccccc1CSCCNC(=O)CCSc1ccccc1 | 18.0% | 2.3% | 15.8µM* | ? | i
COc1ccc(-n2ncc3c(NC(C)C)ncnc32)cc1 | -1.4% | 9.2% | ? | i | i
Cc1ccc(C)c(N2CCN(C(=O)CC3Sc4ccccc4NC3=O)CC2)c1 (stereo not drawn) | ? | 13.7% | 22.4µM* | i | ?
CC(=O)Oc1[nH]c(=O)c2cccc3c2c1CCC3 | -4.2% | · | 28.2µM* | i | i
Fc1cc(F)cc(-c2c(-c3ccccc3)ncc3ccc(F)cc23)c1 | -15.5% | -11.0% | 35.5µM* | i | i
Cc1ccc(OCc2ccc([N+](=O)[O-])cc2)c([N+](=O)[O-])n1 | 1.7% | 3.0% | 20.7% | i | i
Cc1nn(C)c(C)c1NS(=O)(=O)c1ccc(Cl)s1 | -6.5% | · | 4.2% | i | i
CNC(=O)c1ccc(-c2sc3nc(N4CCOCC4)c4c(c3c2N)CCCC4)o1 | -7.5% | 6.3% | 22.4µM* | i | 7.08µM*
Cc1ccc(C(=O)Cn2nc(C)c([N+](=O)[O-])c2C)c(C)c1 | 2.0% | -1.8% | 19.8% | i | i
Cc1ccc2nc(-c3cccc(N)c3)oc2c1 | -23.8% | 1.6% | -11.5% | i | i
CCc1ccc(NC(=S)N(CCCN2CCOCC2)Cc2ccccn2)cc1 | -0.2% | -7.2% | -13.0% | i | i
CCCC[C@@]1(C2CCCC2)Cc2cc(OCC(=O)O)c(Cl)c(Cl)c2C1=O | -48.5% | 20.6µM*! | 13.2% | i | i
CCCn1c(NC(=O)c2cccc(S(=O)(=O)N3CCCC3)c2)nc2ccccc21 | 0.8% | 16.6% | 22.4µM* | i | ?
CCc1ccc(-n2c(=O)c3c4c(sc3n(CC(=O)c3ccc(F)cc3)c2=O)CCC4)cc1 | · | · | 13.7% | i | i
COC1=C(Nc2ccc(OC)cc2)C(=O)C(OC)=C(Nc2ccc(OC)cc2)C1=O | -1.4% | · | 21.4% | i | i
S=C(NCCc1ccccc1)NCCc1ccccc1 | -0.2% | 17.8% | 22.1% | i | ·
O=[N+]([O-])c1ccc(N/N=C2\CC3CC=CC23)cc1 (stereo not drawn) | 2.5% | -5.2% | 21.5% | i | i
O=C(OCc1nc2ccsc2c(=O)[nH]1)c1ccc(Cl)s1 | 0.8% | -13.8% | 17.8µM* | i | i
O=C(O)CSc1ccc2ccccc2n1 | -8.8% | -6.2% | 20.4% | i | i
O=C(C[n+]1ccccc1Br)c1ccc2c(c1)CCCC2 | -1.1% | · | · | · | ·
O=C(Nc1ccc(Cl)cn1)c1cnn2c1NC(=C1CC1)C=C2C(F)F | 0.9% | · | · | · | ·
O=C(C1CCCCC1)N(Cc1cccnc1)c1nc2ccc(F)cc2s1 | · | · | ? | i | i
COC(=O)[C@]12C[C@H](CC(=O)N3CCC(c4ccccc4)CC3)C(=O)N(CCC3=CCCCC3)C1=C[C@H](C(C)C)O[C@@H]2C1CC1 | · | · | · | · | i
